# IP6K1 inhibitor: IP6K1 kinase inhibition; AID 1645851; IP6K1 kinase, ADP-Glo luminescence, 2 h; hits give low values; activity change, % (series mostly up to about 58 µM); 140,000 tested, 0.81% active; Q92551; in the data active = activity change below about -25%; note: % is set by controls: 0 for no effect and ±100 for the full control effect
# Target sequence (Q92551 whole entry, looked up): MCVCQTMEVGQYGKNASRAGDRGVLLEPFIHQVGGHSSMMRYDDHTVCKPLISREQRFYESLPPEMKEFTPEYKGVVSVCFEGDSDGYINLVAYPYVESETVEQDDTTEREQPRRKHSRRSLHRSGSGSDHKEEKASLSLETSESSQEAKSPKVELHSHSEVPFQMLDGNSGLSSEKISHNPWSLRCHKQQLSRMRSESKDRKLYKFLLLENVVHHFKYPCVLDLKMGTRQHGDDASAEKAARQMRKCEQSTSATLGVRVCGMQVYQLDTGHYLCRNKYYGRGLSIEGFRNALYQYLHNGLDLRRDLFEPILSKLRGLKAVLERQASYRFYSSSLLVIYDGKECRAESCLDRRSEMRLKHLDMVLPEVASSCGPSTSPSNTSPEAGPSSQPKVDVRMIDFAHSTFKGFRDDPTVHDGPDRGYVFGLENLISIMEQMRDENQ
#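 ADP-Glo luminescence measures ADP made by human IP6K1 during a 2 h RT reaction with ATP/IP6 (mix at 1.3 mM/130 uM); top library doses 57.5 and 19.1 uM final.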
# KDM5B inhibitor: blocks human KDM5B histone demethylase activity; KDM5B demethylase, FDH-coupled NADH fluorescence (FDH is formaldehyde dehydrogenase); Potency, µM (top dose mostly 57.7 µM), most hits filed as inhibitors; 220,000 tested, 2.6% active; note: potency is the fitted concentration of half-maximal effect; 0% is about no effect; nearly all actives have a fitted effect of over 70% in size
#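 Inhibition is measured as reduced NADH fluorescence generation from FDH coupling to formaldehyde release. Truncated KDM5BΔAP at 200 nM final acts on H3K4me3 peptide (12.5 µM in substrate mix) in pH 7.5 HEPES buffer with Tween-20, 30 min, room temperature.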
# IP6K1 conf: human IP6K1 inhibition, confirmatory. shares compounds with IP6K1 inhibitor. recombinant IP6K1 kinase, ADP-Glo luminescence, 2 h. Potency, µM (series often up to 49 µM), without a hit: at the highest dose activity change, negative = inhibition, actives largely listed as inhibitors. 1,200 tested, 13% active; note: potency is the fitted concentration of half-maximal effect; % is set by controls: 0 for no effect and ±100 for the full control effect; nearly all actives have a fitted effect of over 65% in size
# Starred values were filed as active, the others as inactive; i = inactive; ? = inconclusive; nt = no result shown. This is a sample that favours compounds with a hit; in the whole collection about 2.8% have one here. Unless noted, calls come from the whole dose curve; as a rule, active = well fitted inhibition curve with a large enough effect; inconclusive = small, poorly fitted or top-dose-only effect; inactive = no such curve, though single readings can be large or run the other way.
SMILES,IP6K1 inhibitor,KDM5B inhibitor,IP6K1 conf
COc1ccccc1-n1c(=O)c(C(=O)N2CCN(C(=O)C3CC3)CC2)nc2cccnc21,20.1,nt,nt
CN(C)C(=O)NC1CCN(Cc2cccc(-c3cccs3)c2)CC1,14.6,nt,nt
CN(C)[S+](=O)([O-])c1ccc2c(c1)OCCN(Cc1ccsc1)C2,-5.6,i,nt
Cc1ccc(C)c(NC(=O)c2cc(=O)c3cc(C)cc(C)c3o2)c1,-15.8,i,nt
COc1ccc(-c2coc3cc(OCC(=O)N4CCC(C(N)=O)CC4)ccc3c2=O)cc1,nt,i,nt
O=C(NCc1nc(-c2cccc(F)c2)c(-c2ccccn2)[nH]1)[C@@H]1C[C@@H](O)CN1,-30.4*,i,-6.9%
CN(Cc1cccc(N2CCN([S+](=O)([O-])c3c(Cl)cccc3Cl)CC2)c1F)[S+](C)(=O)[O-],21.2,nt,nt
COc1ccc(NC(=O)C2=CC(c3ccco3)=NS(=O)(=O)N2C)cc1,-30.3*,i,-20.2%
COCC(=O)Nc1cccc(-c2nc3cccnc3s2)c1,-26.8*,?,?
CCN1CCSc2ccc(C(=O)NC(C)c3ccccc3)cc21 (stereo not drawn),-6.2,?,nt
FC(F)(F)c1cnc(Sc2ncnc3sccc23)c(Cl)c1,nt,i,nt
Cn1cc(-c2cc(=O)c3ccnc(Nc4ccc5[nH]ccc5c4)c3o2)cn1,-37.9*,i,?
O=C(c1cc(-c2ccccc2F)n[nH]1)N1CCC2(CCCN(Cc3ccccc3F)C2)C1 (stereo not drawn),-4.8,?,nt
COc1ccc(CN(C)Cc2ccoc2)cc1OCC(O)CN1CCCCC1 (stereo not drawn),-37.7*,i,-10.9%
Cc1cc(NC(=O)C(=O)c2c[nH]c3ccc(F)cc23)no1,nt,i,nt
Cc1ccc(-c2cn3c(n2)CO[C@@H](CNC(=O)NCc2ccccc2)C3)cc1,-4.0,?,nt
CCc1ccc(C(=O)N2CCC(n3cnnc3COC)CC2)cc1,6.9,i,nt
Cc1ccc(-c2ccnc(N3CCC(N(C)Cc4ccon4)CC3)n2)c(C)n1,-15.5,?,nt
COc1ccc(-c2cnc3[nH]cc(CC(=O)Nc4cccc(F)c4)c3c2)cc1,6.3,?,nt
COc1cc(-c2nc(-c3c(C)noc3C)cc3cc(CN(C)C)oc23)ccn1,-33.1*,35.5µM*,?
CCc1ccc(N(Cc2cccs2)C(=O)c2cccc(C)c2)cc1,nt,i,nt
COCCNc1ccc2nnc(-c3ccccn3)n2n1,2.6,?,nt
Cc1cc(CNC(=O)Cc2nonc2C)c2[nH]c(-c3ccccc3)c(C)c2c1,-28.6*,?,-13.4%
COc1cc(-c2ccnc3nc(CCC4CCCC4)nn23)cc(OC)c1OC,4.2,?,nt
COCC(=O)N1CC[C@H]2COC(=O)N2c2cc(C)ccc2C1,2.8,i,nt
SMILES,IP6K1 inhibitor,KDM5B inhibitor,IP6K1 conf
CC(C)c1cc(-c2n[nH]c(=O)n2-c2ccc3c(ccn3C)c2)c(O)cc1O,-42.5*,nt,9.2µM*
O=C(O)c1ccnc(-c2ccnc(NCCCN3CCCC(O)C3)n2)c1 (stereo not drawn),1.8,?,nt
Oc1cccc(-c2c3nc(c(-c4cccc(O)c4)c4ccc([nH]4)c(-c4cccc(O)c4)c4nc(c(-c5cccc(O)c5)c5ccc2[nH]5)CC4)C=C3)c1,-53.2*,nt,?
Cn1ncc2c(-c3ccc([S+](C)(=O)[O-])cc3)cc(C(=O)N3CCN(c4ncccn4)CC3)nc21,-3.1,?,nt
C#CCNC(=O)C[C@@H]1O[C@H](CNC(=O)Nc2ccc(C)cc2)[C@@H](O)[C@H]1O,-6.1,i,nt
CCc1cccc(NC(=O)c2cc(-c3ccc[nH]3)n[nH]2)c1,-30.3*,i,9.2µM*
Cc1cn2nc(C(=O)NCc3ccccn3)cc2c(N2CCCC2)n1,0.0,i,nt
CCOC(=O)c1c(NC(C)=O)c2c3c(sc2n1Cc1nc(-c2cccc(Cl)c2)oc1C)CCCC3,-5.2,i,nt
Cc1ccccc1NC(=O)c1c(C)oc2ccc(O)c(CN3CCCCCC3)c12,-25.9*,?,-9.0%
Cc1cc(=O)[nH]c2nnc(SCC(=O)Nc3ccc(OC(F)(F)F)cc3)n12,-25.2*,i,5.7%
CCN1CC(c2ccccc2)CC2(CCN(C(=O)COC)CC2)C1 (stereo not drawn),-27.5*,i,-12.2%
CC(C)CCN(Cc1ccco1)C(=O)Cn1ncc2c([nH]c3ccccc32)c1=O,-28.6*,?,-9.2%
CN1CC[C@@H](c2c(O)cc(O)c3c(=O)cc(-c4ccccc4Cl)oc23)[C@@H](O)C1,nt,nt,?
Cc1cc2c(cc1S(=O)(=O)NCc1ccc(F)cc1)n(C)c(=O)c(=O)n2C,-26.1*,?,-17.7%
CCNC(=O)N1CCCCCC1CN1CCOCC1 (stereo not drawn),-9.1,i,nt
Cc1ccc(NC(=O)/C(C#N)=C/c2cc(C)n(-c3ccc(Br)cc3)c2C)cc1C,-28.6*,?,-11.0%
C#C[C@]1(OC(C)=O)CC[C@H]2[C@@H]3CCC4=C/C(=N/O)CC[C@@H]4[C@H]3CC[C@@]21CC,-59.1*,nt,?
CC(=O)N[C@@H]1CN(S(=O)(=O)c2sccc2C)C[C@H]1c1ccc(C)o1,17.8,i,nt
Cc1ccc(C)c(N2CCN(C(=O)c3c4c(nc5ccccc35)C(=O)N(C3CCCCC3)C4)CC2)c1,-31.2*,?,-9.1%
CCOc1ccc(C(=O)NC2CCN(c3cc(-c4cccs4)[nH]n3)CC2)cc1OCC,21.8,i,nt
O=C(c1cccnc1)N1C[C@@H]2OCC(=O)N(Cc3ccccn3)[C@@H]2C1,-5.3,i,nt
Cc1ccc(C(=O)N2CCc3cn(C)c4cccc(c34)C2)cc1,-2.5,?,nt
O=C(C1CCCC1)N1CCC(C(=O)N2CCC(c3nc4ccncc4[nH]3)C2)CC1 (stereo not drawn),-9.4,nt,nt
COc1cc(O)cc(OC2OC(CO)C(O)C(O)C2O)c1 (stereo not drawn),3.5,nt,nt
Cc1cc(C(=O)N2CCC(NC(=O)C3CCCCC3)CC2)c2ccccc2n1,nt,i,nt
SMILES,IP6K1 inhibitor,KDM5B inhibitor,IP6K1 conf
O=C(c1nccc2ccccc12)N1CCc2nc3cc[nH]n3c(=O)c2C1,0.0,?,nt
Oc1ccc(/C=C/c2cc(O)cc(O)c2)cc1,-59.8*,nt,9.2µM*
CCOC1C(C2COC3(CCCCC3)O2)OC2OC3(CCCCC3)OC21 (stereo not drawn),nt,i,nt
COC(=O)c1cccnc1-n1c(=O)c2cccnc2n(CC(=O)Nc2ccccc2F)c1=O,-28.1*,?,15.7%
Cn1nc(C(=O)NN2C(=O)NC(c3ccccc3)(c3ccccc3)C2=O)c2ccccc2c1=O,nt,i,nt
CC(C)Cn1c(-c2cccc(Br)c2)nc2ccccc21,-33.0*,?,-23.1%
Cc1nc2cnccn2c1C(=O)NC1CCCCCC1,3.2,nt,nt
O=C(NCC(F)F)C1CN(Cc2ccccc2)C(=O)N1 (stereo not drawn),-16.8,i,nt
CS(=O)(=O)c1cnc(NC2CCCC2)nc1C1CCCNC1 (stereo not drawn),43.9,i,nt
CCCCNC(=O)C1CCN(c2nc3ccccc3nc2C(F)(F)F)CC1,-28.9*,i,2.0%
CC(Nc1nc(-c2ccccc2F)nc2ccccc12)c1ccccc1 (stereo not drawn),nt,i,nt
Cn1ccc2c(C(=O)NCc3cccnc3)nc(-c3cccc(N4CCOCC4)c3)cc21,-7.7,i,nt
